This passage reports residual activity results from ChEMBL document CHEMBL2218924, “A broad activity screen in support of a chemogenomic map for kinase signalling research and drug discovery” (Biochem J, 2013).

The target of test [1] is Vascular endothelial growth factor receptor 3 (Homo sapiens) (UniProt P35916). The settings on record: at 10 µM.
The target of test [2] is Macrophage colony-stimulating factor 1 receptor (Homo sapiens) (UniProt P07333). To be noted: at 1 µM.
For test [3] the target is unchanged. The settings on record: at 10 µM.
The target of test [4] is Tyrosine-protein kinase Fyn (Homo sapiens) (UniProt P06241). The settings on record: at 1 µM.
Test [5] has the same target. To be noted: at 10 µM.
For test [6], the target named is T1, Mitogen-activated protein kinase kinase kinase kinase 2 (Homo sapiens) (UniProt Q12851).
T1 sequence (whole entry): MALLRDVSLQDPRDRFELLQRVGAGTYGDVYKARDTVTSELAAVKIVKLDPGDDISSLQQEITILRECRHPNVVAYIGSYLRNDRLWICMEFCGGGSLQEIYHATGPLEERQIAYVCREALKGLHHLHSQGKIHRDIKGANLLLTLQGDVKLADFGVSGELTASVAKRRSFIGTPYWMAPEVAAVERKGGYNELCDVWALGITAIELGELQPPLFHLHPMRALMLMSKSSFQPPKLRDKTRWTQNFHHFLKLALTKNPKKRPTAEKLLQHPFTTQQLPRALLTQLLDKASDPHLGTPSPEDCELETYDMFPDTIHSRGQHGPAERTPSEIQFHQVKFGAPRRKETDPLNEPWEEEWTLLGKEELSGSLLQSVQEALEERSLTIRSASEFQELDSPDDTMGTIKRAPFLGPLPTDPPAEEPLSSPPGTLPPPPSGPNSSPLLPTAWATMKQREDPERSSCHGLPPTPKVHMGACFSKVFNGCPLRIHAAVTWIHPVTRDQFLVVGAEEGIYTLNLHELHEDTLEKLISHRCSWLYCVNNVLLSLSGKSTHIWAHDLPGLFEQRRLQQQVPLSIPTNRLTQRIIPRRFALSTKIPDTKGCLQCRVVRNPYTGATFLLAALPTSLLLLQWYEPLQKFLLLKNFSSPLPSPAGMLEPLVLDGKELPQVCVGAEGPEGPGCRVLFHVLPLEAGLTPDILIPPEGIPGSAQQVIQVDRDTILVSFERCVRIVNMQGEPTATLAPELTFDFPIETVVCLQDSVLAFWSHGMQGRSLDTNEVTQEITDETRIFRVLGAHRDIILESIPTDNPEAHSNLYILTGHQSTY
To be noted: at 1 µM.

In test [7] the target is T1, Mitogen-activated protein kinase kinase kinase kinase 2 (Homo sapiens). To be noted: at 10 µM.
Test [8] has as its target G protein-coupled receptor kinase 5 (Homo sapiens) (UniProt P34947). To be noted: at 10 µM.
In test [9] the target is G protein-coupled receptor kinase 6 (Homo sapiens) (UniProt P43250). The settings on record: at 10 µM.
The target in test [10] is T2, Rhodopsin kinase GRK7 (Homo sapiens) (UniProt Q8WTQ7).
T2 sequence (whole entry): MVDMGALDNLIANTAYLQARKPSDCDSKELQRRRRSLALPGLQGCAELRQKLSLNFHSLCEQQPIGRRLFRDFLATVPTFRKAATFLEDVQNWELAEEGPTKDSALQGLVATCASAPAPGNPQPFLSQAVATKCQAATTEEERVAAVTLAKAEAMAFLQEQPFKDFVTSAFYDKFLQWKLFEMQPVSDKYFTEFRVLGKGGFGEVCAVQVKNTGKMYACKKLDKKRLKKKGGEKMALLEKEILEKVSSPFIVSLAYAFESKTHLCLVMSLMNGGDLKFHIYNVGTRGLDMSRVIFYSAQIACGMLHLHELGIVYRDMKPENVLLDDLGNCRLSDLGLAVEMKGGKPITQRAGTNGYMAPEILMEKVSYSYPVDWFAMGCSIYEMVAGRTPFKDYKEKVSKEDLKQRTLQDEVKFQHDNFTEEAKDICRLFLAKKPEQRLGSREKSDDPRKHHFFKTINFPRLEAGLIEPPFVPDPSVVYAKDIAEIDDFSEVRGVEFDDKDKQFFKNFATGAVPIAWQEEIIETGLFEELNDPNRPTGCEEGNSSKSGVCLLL
To be noted: at 1 µM.

Test [11] addresses T2, Rhodopsin kinase GRK7 (Homo sapiens). The settings on record: at 10 µM.
In test [12] the target is Glycogen synthase kinase-3 alpha (Homo sapiens) (UniProt P49840). The settings on record: at 1 µM.
The target is the same in test [13]. To be noted: at 10 µM.
For test [14], the target named is Glycogen synthase kinase-3 beta (Homo sapiens) (UniProt P49841). To be noted: at 1 µM.
Test [15] has the same target. The settings on record: at 10 µM.
Test [16] has as its target Homeodomain-interacting protein kinase 1 (Homo sapiens) (UniProt Q86Z02). The settings on record: at 1 µM.
Test [17] shares this target. The settings on record: at 10 µM.
The target of test [18] is Homeodomain-interacting protein kinase 2 (Homo sapiens) (UniProt Q9H2X6). To be noted: at 1 µM.
Test [19] has the same target. To be noted: at 10 µM.
Test [20] concerns the target Homeodomain-interacting protein kinase 3 (Homo sapiens) (UniProt Q9H422). To be noted: at 1 µM.

Glycogen synthase kinase-3 alpha (Homo sapiens), sequence (P49840 2-483 limits assumed): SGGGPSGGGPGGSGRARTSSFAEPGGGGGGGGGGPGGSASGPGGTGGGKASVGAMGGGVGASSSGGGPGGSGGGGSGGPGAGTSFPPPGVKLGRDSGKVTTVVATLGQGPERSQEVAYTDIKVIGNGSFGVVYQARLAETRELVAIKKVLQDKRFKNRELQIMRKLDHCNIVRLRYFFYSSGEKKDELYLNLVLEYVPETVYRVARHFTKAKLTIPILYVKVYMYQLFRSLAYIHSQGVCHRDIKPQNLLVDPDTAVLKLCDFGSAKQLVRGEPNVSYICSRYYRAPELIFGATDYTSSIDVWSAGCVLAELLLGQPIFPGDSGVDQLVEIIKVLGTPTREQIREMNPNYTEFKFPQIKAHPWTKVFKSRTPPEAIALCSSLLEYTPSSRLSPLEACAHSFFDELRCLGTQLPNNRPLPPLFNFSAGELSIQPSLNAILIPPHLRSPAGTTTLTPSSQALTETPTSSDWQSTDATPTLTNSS
Homeodomain-interacting protein kinase 1 (Homo sapiens), sequence (Q86Z02 whole entry, looked up): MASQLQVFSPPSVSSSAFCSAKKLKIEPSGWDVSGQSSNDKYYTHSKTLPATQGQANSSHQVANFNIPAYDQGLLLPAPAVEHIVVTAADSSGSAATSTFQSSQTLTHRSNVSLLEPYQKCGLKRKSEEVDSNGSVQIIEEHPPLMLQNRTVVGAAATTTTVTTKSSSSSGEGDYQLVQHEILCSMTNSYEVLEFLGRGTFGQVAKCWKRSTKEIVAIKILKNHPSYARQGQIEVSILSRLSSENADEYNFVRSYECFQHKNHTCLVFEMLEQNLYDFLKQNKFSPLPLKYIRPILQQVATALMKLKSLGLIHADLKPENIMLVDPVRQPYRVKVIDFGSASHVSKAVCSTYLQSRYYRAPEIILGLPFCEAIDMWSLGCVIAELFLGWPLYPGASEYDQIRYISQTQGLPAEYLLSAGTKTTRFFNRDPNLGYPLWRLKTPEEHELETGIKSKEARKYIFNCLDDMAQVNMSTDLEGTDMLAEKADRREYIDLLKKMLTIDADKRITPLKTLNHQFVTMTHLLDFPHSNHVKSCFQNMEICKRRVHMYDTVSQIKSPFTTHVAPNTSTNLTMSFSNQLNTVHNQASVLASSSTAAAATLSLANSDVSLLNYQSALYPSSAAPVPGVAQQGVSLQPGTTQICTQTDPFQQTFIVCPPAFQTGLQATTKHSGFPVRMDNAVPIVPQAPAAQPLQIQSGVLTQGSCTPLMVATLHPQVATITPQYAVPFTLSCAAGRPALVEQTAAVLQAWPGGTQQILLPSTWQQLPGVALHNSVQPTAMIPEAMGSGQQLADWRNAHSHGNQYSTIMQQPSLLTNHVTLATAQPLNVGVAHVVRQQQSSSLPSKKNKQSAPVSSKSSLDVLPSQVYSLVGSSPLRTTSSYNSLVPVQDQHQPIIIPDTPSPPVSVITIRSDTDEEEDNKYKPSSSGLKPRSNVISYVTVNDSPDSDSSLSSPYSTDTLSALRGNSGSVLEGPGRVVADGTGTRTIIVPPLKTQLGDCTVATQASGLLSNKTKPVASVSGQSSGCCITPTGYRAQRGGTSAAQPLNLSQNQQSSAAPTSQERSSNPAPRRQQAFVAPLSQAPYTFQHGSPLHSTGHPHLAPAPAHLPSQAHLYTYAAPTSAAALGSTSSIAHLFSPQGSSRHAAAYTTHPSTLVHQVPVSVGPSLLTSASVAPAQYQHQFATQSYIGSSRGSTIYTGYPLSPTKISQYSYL
Macrophage colony-stimulating factor 1 receptor (Homo sapiens), sequence (P07333 whole entry): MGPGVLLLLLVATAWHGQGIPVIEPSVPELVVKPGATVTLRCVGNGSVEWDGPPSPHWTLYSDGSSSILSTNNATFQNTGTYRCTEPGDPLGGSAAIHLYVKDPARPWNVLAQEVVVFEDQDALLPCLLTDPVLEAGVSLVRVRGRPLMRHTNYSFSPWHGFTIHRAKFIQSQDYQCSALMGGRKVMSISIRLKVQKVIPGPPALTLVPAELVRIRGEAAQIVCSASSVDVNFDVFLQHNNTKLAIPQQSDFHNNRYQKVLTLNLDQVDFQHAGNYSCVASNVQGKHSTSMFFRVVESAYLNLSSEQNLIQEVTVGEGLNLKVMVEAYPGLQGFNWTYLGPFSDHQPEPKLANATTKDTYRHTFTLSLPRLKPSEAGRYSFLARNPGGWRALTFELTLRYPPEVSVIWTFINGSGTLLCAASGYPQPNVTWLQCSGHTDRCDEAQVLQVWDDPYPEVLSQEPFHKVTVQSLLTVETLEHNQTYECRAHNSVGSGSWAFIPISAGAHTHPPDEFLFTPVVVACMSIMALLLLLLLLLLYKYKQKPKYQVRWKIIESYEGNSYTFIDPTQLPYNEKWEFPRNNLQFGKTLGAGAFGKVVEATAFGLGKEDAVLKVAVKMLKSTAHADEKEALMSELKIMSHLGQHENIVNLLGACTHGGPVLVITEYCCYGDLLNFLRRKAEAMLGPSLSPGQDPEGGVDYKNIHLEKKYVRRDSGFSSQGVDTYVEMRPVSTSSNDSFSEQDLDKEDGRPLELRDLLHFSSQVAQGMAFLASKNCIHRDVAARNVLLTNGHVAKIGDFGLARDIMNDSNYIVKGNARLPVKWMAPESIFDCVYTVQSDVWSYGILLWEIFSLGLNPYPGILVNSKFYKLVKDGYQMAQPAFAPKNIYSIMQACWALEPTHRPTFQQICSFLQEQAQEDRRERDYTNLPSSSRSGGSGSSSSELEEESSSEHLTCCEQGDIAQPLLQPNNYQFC
G protein-coupled receptor kinase 5 (Homo sapiens), sequence (P34947 whole entry, looked up): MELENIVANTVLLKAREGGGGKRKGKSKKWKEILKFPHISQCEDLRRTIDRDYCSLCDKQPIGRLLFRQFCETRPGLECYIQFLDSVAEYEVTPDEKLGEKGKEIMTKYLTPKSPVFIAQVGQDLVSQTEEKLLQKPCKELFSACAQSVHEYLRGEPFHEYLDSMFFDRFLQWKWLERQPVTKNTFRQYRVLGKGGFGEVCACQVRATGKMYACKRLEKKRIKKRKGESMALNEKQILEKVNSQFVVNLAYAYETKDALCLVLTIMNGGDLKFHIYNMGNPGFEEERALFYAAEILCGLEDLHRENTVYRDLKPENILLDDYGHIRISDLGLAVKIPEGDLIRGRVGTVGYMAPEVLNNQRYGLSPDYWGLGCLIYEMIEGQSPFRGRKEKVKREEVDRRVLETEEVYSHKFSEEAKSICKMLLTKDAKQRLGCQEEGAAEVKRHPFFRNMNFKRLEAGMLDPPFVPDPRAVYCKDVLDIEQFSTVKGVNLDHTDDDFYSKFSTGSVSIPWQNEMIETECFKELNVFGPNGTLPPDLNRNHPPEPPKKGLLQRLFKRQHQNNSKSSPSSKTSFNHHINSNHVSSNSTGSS
Homeodomain-interacting protein kinase 3 (Homo sapiens), sequence (Q9H422 whole entry, looked up): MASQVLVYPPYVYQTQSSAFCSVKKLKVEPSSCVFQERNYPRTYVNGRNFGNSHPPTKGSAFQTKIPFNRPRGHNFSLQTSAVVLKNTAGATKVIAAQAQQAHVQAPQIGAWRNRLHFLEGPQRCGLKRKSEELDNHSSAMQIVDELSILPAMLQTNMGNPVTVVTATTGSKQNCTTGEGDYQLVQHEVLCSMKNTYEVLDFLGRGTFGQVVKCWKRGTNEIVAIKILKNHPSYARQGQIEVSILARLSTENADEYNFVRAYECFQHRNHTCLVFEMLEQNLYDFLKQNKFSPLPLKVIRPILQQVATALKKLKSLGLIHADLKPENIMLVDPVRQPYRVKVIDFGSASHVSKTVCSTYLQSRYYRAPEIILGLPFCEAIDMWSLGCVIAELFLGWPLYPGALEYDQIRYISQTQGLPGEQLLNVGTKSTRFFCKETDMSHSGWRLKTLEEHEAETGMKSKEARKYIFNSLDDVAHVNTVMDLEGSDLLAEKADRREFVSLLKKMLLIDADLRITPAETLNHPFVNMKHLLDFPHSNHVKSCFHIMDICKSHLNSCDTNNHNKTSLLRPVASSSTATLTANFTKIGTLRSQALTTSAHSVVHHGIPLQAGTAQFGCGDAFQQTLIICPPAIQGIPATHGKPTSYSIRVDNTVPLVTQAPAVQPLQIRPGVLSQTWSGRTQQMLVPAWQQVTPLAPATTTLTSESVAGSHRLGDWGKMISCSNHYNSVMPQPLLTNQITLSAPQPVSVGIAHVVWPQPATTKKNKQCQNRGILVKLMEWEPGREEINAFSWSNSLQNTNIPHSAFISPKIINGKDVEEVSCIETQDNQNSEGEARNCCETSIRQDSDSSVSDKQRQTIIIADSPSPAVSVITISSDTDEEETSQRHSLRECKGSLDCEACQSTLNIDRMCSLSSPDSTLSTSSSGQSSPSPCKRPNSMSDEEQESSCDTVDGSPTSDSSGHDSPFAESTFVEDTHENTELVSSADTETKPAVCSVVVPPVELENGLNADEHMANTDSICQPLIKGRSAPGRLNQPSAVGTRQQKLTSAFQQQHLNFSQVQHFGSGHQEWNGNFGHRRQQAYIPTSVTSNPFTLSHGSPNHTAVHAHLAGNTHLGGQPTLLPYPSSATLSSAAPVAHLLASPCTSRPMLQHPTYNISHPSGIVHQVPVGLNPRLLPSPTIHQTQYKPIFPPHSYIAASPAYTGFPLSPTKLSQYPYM
Tyrosine-protein kinase Fyn (Homo sapiens), sequence (P06241 2-537 limits assumed): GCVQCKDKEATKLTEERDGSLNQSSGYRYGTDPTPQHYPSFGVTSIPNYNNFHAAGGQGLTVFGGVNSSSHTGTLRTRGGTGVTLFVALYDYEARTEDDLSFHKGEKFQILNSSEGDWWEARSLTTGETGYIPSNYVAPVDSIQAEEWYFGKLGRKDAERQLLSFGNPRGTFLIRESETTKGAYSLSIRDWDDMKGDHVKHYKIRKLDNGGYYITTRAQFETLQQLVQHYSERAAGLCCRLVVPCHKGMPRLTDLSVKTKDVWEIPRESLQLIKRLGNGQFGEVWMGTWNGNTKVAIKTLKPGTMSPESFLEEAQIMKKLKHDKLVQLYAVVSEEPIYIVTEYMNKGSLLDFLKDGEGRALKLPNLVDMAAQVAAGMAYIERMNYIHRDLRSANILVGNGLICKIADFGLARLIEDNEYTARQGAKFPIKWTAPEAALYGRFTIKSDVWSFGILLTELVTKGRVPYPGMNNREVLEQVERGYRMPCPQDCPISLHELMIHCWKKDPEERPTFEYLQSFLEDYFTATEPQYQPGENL

For `Oc1n[nH]c2nnc(-c3c(-c4ccccc4)nn4ccccc34)cc12`, the residual activity worked out at 60% in test [1]; 49% in test [2]; 15% in test [3]; 75% in test [4]; 77% in test [5]; 82% in test [6]. In addition, the residual activity in test [7] was 75%; in [8], 97%; in [9], 85%; in test [10] it was 85%; in test [11] it was 82%; in test [12] it was 100%. For the same compound, the residual activity in test [13] is 83%; in [14] it was 113%; in test [15] it was 106%; in [16] it was 98%; in test [17], 95%; in [18] it was 95%. Further, the residual activity in [19] is 92%; in test [20], 98%.
With `CN(C)c1ccc(/C=C2\C(=O)Nc3ccccc32)cc1`, the residual activity came out at 1% in test [1]; 8% in test [2]; 2% in [3]; 83% in test [4]; 56% in [5]; 83% in test [6]. Besides, the residual activity is 25% in test [7]; 86% in [8]; 90% in [9]; 96% in test [10]; 84% in test [11]; 103% in test [12]. Moreover, the residual activity is 108% in test [13]; 92% in [14]; 97% in [15]; 96% in test [16]; 102% in [17]; 97% in test [18]. Besides, the residual activity in test [19] came out at 83%; in [20], 102%.
Consider `O=C(Nc1cccc(Nc2nccc(Nc3cccc(C(F)(F)F)c3)n2)c1)C1CC1`, for which the residual activity in test [1] came out at 6%; in [2] it was 14%; in test [3], 2%; in test [4], 47%; in test [5], 7%; in test [6], 97%. In addition, the residual activity in test [7] stood at 32%; in test [8] it was 102%; in [9], 94%; in test [10], 104%; in [11], 88%; in test [12] it was 94%. For the same compound, the residual activity in test [13] came out at 67%; in test [14], 79%; in test [15], 104%; in test [16], 96%; in [17], 102%; in [18], 93%. The figures for the residual activity in test [19] and in [20] were 89% and 103%, respectively.
For the compound `O=C1c2ccccc2-[n+]2ccc3c([nH]c4ccccc43)c21`, the residual activity is 25% in [1]; 68% in test [2]; 58% in [3]; 77% in test [4]; 76% in test [5]; 75% in test [6]. Moreover, the residual activity in test [7] is 73%; in test [8] it was 91%; in test [9], 90%; in test [10], 91%; in test [11], 84%; in test [12] it was 107%. Further, the residual activity in test [13] worked out at 103%; in test [14] it was 120%; in test [15], 103%; in test [16], 97%; in [17] it was 90%; in [18] it was 96%. Besides, the values for the residual activity in test [19] and in test [20] were 91% and 77%, respectively.
For `CCOc1cc2ncnc(Nc3cccc(Br)c3)c2cc1OCC`, the residual activity in [1] is 4%; in [2], 73%; in test [3] it was 27%; in test [4] it was 26%; in [5], 4%; in test [6], 78%. Besides, the residual activity was 39% in test [7]; 84% in test [8]; 90% in test [9]; 94% in [10]; 91% in test [11]; 109% in test [12]. In addition, the residual activity in [13] came to 115%; in test [14], 89%; in test [15], 52%; in test [16] it was 103%; in test [17] it was 99%; in test [18], 100%. The figures for the residual activity in test [19] and in test [20] were 91% and 93%, respectively.
`CO[C@H]1[C@@H](OC)C[C@H](C)[C@@H](OC)C2=CC(=O)C=C(NC(=O)/C(C)=C/C=C/[C@H](OC)[C@@H](OC(N)=O)/C(C)=C/[C@@H]1C)C2=O`: the residual activity in test [1] came out at 89%; in test [2] it was 131%; in test [3], 112%; in [4] it was 88%; in test [5], 96%; in test [6], 92%. Further, the residual activity in test [7] worked out at 81%; in test [8], 102%; in test [9] it was 89%; in test [10], 100%; in test [11], 92%; in test [12] it was 100%. Besides, the residual activity in [13] is 109%; in [14], 92%; in [15] it was 104%; in [16], 102%; in [17] it was 104%; in test [18], 108%. In addition, the residual activity came out at 92% in test [19] and 100% in test [20].
For the compound `N#C/C(=C(\N)Sc1ccc(N)cc1)c1ccccc1C(F)(F)F`, the residual activity worked out at 64% in test [1]; 86% in test [2]; 68% in test [3]; 71% in test [4]; 13% in [5]; 69% in test [6]. In addition, the residual activity in [7] turned out to be 72%; in [8] it was 95%; in test [9], 93%; in test [10], 97%; in [11], 91%; in test [12], 89%. Also, the residual activity in test [13] was 87%; in [14] it was 99%; in [15], 96%; in [16], 109%; in [17], 101%; in [18], 99%. The residual activity in [19] amounted to 92%; in [20] it was 93%.
